The campaign covered roughly 340,000 compounds. About 2,100 (0.62%) were called active.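 How the source made its calls: active means first-screen hits whose inhibition reached a set limit at any dose in the follow-up dose series; inconclusive means inhibition above the set first-screen limit but never retested; inactive means the rest.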 Not all results are given here. Potency and affinity values are given separately.
These compounds were tested against Rac GTPase-activating protein 1 (Homo sapiens) (UniProt Q9H0H5) (assay: MgcRacGAP GTPase-activating activity inhibitors, confirmation, biochemical, ADP Hunter fluorescence, primary and confirmatory (AID 624330;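 further: fluorescence reports GDP produced by GAP-driven GTP hydrolysis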)). Settings: MgcRacGAP-stimulated Rac1 GTP hydrolysis, at 30 µM, hits give high values, GST-tagged Rac1 F28L mutant substrate.
Chain of Rac GTPase-activating protein 1 (Homo sapiens) (Q9H0H5 whole entry, looked up): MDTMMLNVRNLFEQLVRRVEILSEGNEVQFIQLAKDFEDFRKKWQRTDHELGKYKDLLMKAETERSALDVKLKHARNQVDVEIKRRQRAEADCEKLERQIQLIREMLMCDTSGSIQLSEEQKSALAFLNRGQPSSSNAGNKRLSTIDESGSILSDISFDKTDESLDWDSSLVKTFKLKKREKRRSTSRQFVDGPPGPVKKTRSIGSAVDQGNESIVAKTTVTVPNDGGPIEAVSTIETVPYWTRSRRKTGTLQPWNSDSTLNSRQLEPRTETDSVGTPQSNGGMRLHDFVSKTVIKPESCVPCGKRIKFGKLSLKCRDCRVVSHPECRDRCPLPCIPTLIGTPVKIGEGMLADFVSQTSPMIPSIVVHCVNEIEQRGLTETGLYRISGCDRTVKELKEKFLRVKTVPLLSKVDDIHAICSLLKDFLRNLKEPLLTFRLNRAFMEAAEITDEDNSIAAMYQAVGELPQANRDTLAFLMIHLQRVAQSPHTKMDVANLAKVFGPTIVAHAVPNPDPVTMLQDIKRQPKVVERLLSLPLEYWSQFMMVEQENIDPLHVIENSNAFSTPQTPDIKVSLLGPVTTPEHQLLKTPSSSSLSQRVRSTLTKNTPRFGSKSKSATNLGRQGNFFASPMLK

inhibition, inactive:
Cc1ccc(C2CN(CCC(N)=O)C(=O)CO2)cc1 (stereo not given) 3.49%
CC1CCCCC1NC(=O)CCCCCn1c(=S)[nH]c2ccsc2c1=O (stereo not given) 6.67%
CC1=C([N+](=O)[O-])C(c2ccccc2C(F)(F)F)NC(=O)N1C (stereo not given) 2.05%
COc1ccc2c(C)cc(SCC(=O)NC3CCCCC3)nc2c1 3.25%
O=C(CN1C(=O)COc2ccccc21)N1CCc2ccccc2C1 2.34%
O=C(NCCc1csc(-c2ccccc2)n1)c1ccc(Br)o1 9.81%
O=C(COC(=O)c1ccc(F)c(S(=O)(=O)N2CCOCC2)c1)NCc1ccc(Cl)cc1 -1.94%
N#CCCn1cc(C(=O)Nc2ccc([N+](=O)[O-])cc2)c(-c2cccs2)n1 4.36%
C[C@@H]1CN([C@H](C)CO)C(=O)c2cc(Br)cnc2O[C@@H]1CN(C)C(=O)c1ccccc1 14.7%
Cn1c(=O)cc(OCCCC(=O)NCCCN2CCN(Cc3ccccc3)CC2)c2ccccc21 2.96%
C=CCOc1ccc(/C=N/NC(=O)C(=O)N2CCCCCC2)cc1OC 2.52%
O=C(NCC1CCCO1)C(=O)N/N=C/c1ccc(O)c(Cl)c1 (stereo not given) 26.7%
O=C(N/N=C/c1cccc(O)c1)C(=O)N1CCCCCC1 0.3%
COc1cc(/C=N/NC(=O)C(=O)NCC2CCCO2)cc(Cl)c1O (stereo not given) 21.6%
CCN(Cc1nc(-c2ccc(C)cc2)no1)C(=O)c1ccco1 2.23%
Cc1nnc(NC(=O)CSc2ccccc2N)s1 6.42%
CCOc1cccc2cc(C(=O)N3CCOCC3)c(=O)oc12 5.1%
O=C(Cn1cccc1C(=O)c1ccccc1)NCc1cccnc1 14.8%
O=C(CSc1nc2ccccc2[nH]1)Nc1c(F)c(F)c(F)c(F)c1F 1.98%
COc1ccccc1S(=O)(=O)Cc1ccc(C(=O)NC2CCCCC2)o1 5.84%
COc1cc(CN2CCC(C(=O)N3CCCC(C)C3)CC2)cc(OC)c1O (stereo not given) 26.8%
COc1cc(CN2CCC(C(=O)NC3CCCC3)CC2)cc(OC)c1O 23.1%
COc1cc(CN2CCCCCC2)cc(Br)c1O 15.4%
CCOc1cc(CN2CCC(N3CCC(C(=O)NC4CC4)CC3)CC2)ccc1O 17.9%
COc1ccc(CN2CCC(C(=O)N3CCCC(C)C3)CC2)cc1OC (stereo not given) 12.3%
CCOC(=O)C1CCN(Cc2ccc(O)c(OC)c2)CC1 27.4%
COCc1cc(C(C)=O)ccc1OCC(=O)Nc1ccc(NC(C)=O)cc1 1.37%
CC(NC(=O)c1ccc(Br)o1)c1ccccc1 (stereo not given) 7.96%
CCC(=O)N(CCc1ccccc1)Cc1cc2cc3c(cc2[nH]c1=O)OCO3 8.92%
N#CC(=Cc1ccccn1)c1nc(-c2ccc(Cl)cc2)cs1 6.28%
Cc1ccc(C(=O)NCC(=O)NCC(=O)OCc2ccc(Cl)cc2)cc1 8.02%
O=C(CCCn1c(=O)[nH]c2ccccc2c1=O)NCCSCc1ccccc1 -5.64%
CCCn1c(N)c(Br)c(=O)[nH]c1=O 12.3%
Cn1c(=O)[nH]c2c(cnn2C)c1=O -2.19%
Cn1nnnc1SCCNC(=O)C1CCC(=O)N(Cc2ccccc2F)C1 (stereo not given) 11%
Cc1cc(Nc2cccc([N+](=O)[O-])c2)c2ccccc2n1 13.8%
Cc1cc(Nc2ccc([N+](=O)[O-])cc2)c2ccccc2n1 4.06%
O=C(c1cccc(S(=O)(=O)N2CCc3ccccc32)c1)N1CCN(CCO)CC1 1.12%
O=C(NNc1c2ccccc2nc2ccccc12)c1ccccc1O 9.79%
O=C(NNc1c2ccccc2nc2ccccc12)c1ccccc1Cl 8.54%
Cc1ccc(S(=O)(=O)NCC(=O)N(CC2CCCO2)C(C(=O)NC2CCCC2)C(C)C)cc1 (stereo not given) -2.26%
N#CCCN1CCn2c1nc1ccccc12 7.51%
N#CCCN1CCN(CCC#N)C1=S -2.38%
COc1ccc(Cc2nc3c4c(ncn3n2)Oc2c(ccc3ccccc23)C4c2ccc(OC)c(OC)c2)cc1 (stereo not given) 0.4%
COc1cccc(-c2nnc(NC(=O)CCS(=O)(=O)c3ccc(F)cc3)o2)c1 9.6%
OCC[C@H]1C[C@H](O)[C@@H](O)[C@]2(CCCc3ccccc3O2)O1 6.49%
CC(C)(C)N(Cc1ccccc1)C(=O)COC(=O)/C=C/c1ccc2c(c1)OCO2 7.28%
CC(NC(=O)N(Cc1ccccc1)Cc1ccc2c(c1)OCO2)(C(F)(F)F)C(F)(F)F -1.55%
CSc1cccc(NC(=O)COC(=O)C2CCN(S(=O)(=O)c3ccccc3)CC2)c1 3.95%
CC[C@H]1CN2CCc3cc(OC)c(OC)cc3C2C[C@@H]1C[C@H]1NCCc2cc(OC)c(OC)cc21 (stereo not given in full) 5.06%
CC[C@H]1CN2CCc3cc(OC)c(OC)cc3[C@@H]2C[C@@H]1C[C@H]1NCCc2cc(OC)c(OC)cc21 -1.46%
Oc1cccc(NC(=S)N=Nc2c(O)[nH]c3ccc(Br)cc23)c1 21.1%
COc1ccc(NC(=S)N=Nc2c(O)[nH]c3ccccc23)cc1 19.4%
Oc1[nH]c2ccc(Br)cc2c1N=NC(=S)Nc1ccc(F)cc1 2.02%
Cc1ccc(NC(=S)N=Nc2c(O)[nH]c3ccccc23)cc1 9.95%
CC(=O)n1cc(/C=N/NC(=O)c2ccc([N+](=O)[O-])cc2)c2ccccc21 7.25%
CCOC(=O)c1ccc(NC(=S)N(CCCN2CCCC(C)C2)Cc2ccco2)cc1 (stereo not given) 3.37%
Cc1ccc(-c2cc3c(nn2)-c2ccccc2C3=O)cc1 11.8%
CC1CCC2(CC1)NC(=O)N(CC(=O)Nc1cccc(S(=O)(=O)N3CCCC3)c1)C2=O (stereo not given) 4.59%
CCOc1ccc(-n2nc(C(=O)NC3CCCCC3)c3ccccc3c2=O)cc1 -4.66%
Nc1[nH]c(=S)nc2nc(-c3ccccc3)c(-c3ccccc3)nc12 9.86%
Nc1nc(N)c2nc(-c3ccccc3)c(N)nc2n1 4.54%
COCC1CCCCC1OS(N)(=O)=O (stereo not given) 10.2%
Nc1ccc(Cc2ccc(N)c(C(=O)O)c2)cc1C(=O)O 7.39%
Nc1ccc(Cc2ccc(N)c(O)c2)cc1O -7.75%
N#Cc1cc(C(=O)Cc2ccccc2)c[nH]1 -3.54%
COc1cccc(C(=O)C2CCCN(C(=O)c3ccc(C#CC(C)(C)O)cc3)C2)c1 (stereo not given) 1.51%
COc1ccc(C(=O)N2c3ccccc3CC2C)cc1OC (stereo not given) 3.63%
O=C(c1ccc(F)cc1)N1CCC(N2CCCCCC2)CC1 11%
COc1cccc(C(=O)N2CCN(C3CCC(c4ccccc4)CC3)CC2)c1 (stereo not given) 14.9%
O=C(c1ccc(F)cc1)N1CCN(C2CCC(c3ccccc3)CC2)CC1 (stereo not given) 12.1%
O=C(c1ccc([N+](=O)[O-])cc1)N1CCCC1 13.8%
CC1CCCC(N2CCN(C(=O)c3ccc(F)cc3)CC2)C1 (stereo not given) 19.6%
O=C(c1ccccc1)N1CCN(C2CCCCC2)CC1 44.8%
O=C(c1ccccc1)N1CCN(C2CCCCCC2)CC1 25.4%
COc1cc(OC)cc(C(=O)N2CCN(C3CCCCC3)CC2)c1 19.9%
COc1ccc(-n2c(SC3CCOC3=O)nc3ccccc3c2=O)cc1OC (stereo not given) 7.23%
FC(F)(F)c1cccc(N2CCN(C3CC4CCC3C4)CC2)c1 (stereo not given) -3.5%
CC(C(=O)NCCN1CCOCC1)(c1ccccc1)c1ccccc1 9.67%
CCN(Cc1cc(OC)c(OC)c(OC)c1)C(=S)Nc1cccc(SC)c1 8.44%
COc1ccccc1CNS(=O)(=O)c1cc(C(=O)NCC2CCCO2)c(Cl)cc1Cl (stereo not given) 4.61%
O=C(c1nc[nH]c1C(=O)N1CCN(c2ccccc2)CC1)N1CCN(c2ccccc2)CC1 8.08%
CN(CC(=O)Nc1ccccc1C(F)(F)F)C(=O)COc1cccnc1[N+](=O)[O-] 2.02%
C/C(=N\NC(=O)c1ccc(Cl)cc1)c1ccccn1 -1.19%
Cc1sc2ncnc(N3CCC(C(=O)Nc4ccc(S(N)(=O)=O)cc4)CC3)c2c1C 6.51%
O=C(c1cccc(F)c1)N1CCC(N2CCCCCC2)CC1 27%
CC1CCCC(N2CCN(C(=O)c3cccc(F)c3)CC2)C1 (stereo not given) 13.7%
CC(C)Oc1ccc(CNC(=O)c2cc(S(=O)(=O)N3CCOCC3)cn2C)cc1 7.69%
Cc1ccc2c(CC(=O)OCc3csc(C)n3)coc2c1 3%
Cc1ccc2c(CC(=O)O)coc2c1 -1.54%
COc1ccc(CN2CCN(C(=O)c3cc(-c4cccnc4)nc4ccc(Cl)cc34)CC2)c(OC)c1OC 0.91%
CCCn1c(=O)c2c(C(F)(F)F)cc(-c3ccco3)nc2n(CCC)c1=O 6.17%
C/C(CC(=O)Nc1ccc(N(C)C)cc1)=N\NC(=O)c1ccc(Cl)cc1 21.2%
C/C(CC(=O)Nc1ccc(N(C)C)cc1)=N\NC(=O)c1ccccn1 16.9%
C/C(CC(=O)Nc1ccc(N(C)C)cc1)=N\NC(=O)c1ccc(C(C)(C)C)cc1 14.2%
C/C(CC(=O)Nc1ccc([N+](=O)[O-])cc1)=N\NC(=O)c1ccccc1[N+](=O)[O-] 7.35%
COC(C(=O)N/N=C(\C)CC(=O)Nc1ccc(Cl)cc1C)c1ccccc1 (stereo not given) 0.47%
COc1cc(NC(=O)C/C(C)=N/NC(=O)C(OC)c2ccccc2)c(OC)cc1Cl (stereo not given) 15.9%
C/C(CC(=O)Nc1ccc(N(C)C)cc1)=N\NC(=O)c1cnccn1 25.8%
C/C(CC(=O)Nc1ccc([N+](=O)[O-])cc1)=N\NC(=O)c1ccccc1O 3.2%

Reference: PubChem BioAssay AID624330 (Southern Research Specialized Biocontainment Screening …, 2012)
